The values that follow come from PubChem BioAssay (Tox21).

A short description of test [1]: qHTS assay to identify small molecule agonists of the RXR signaling pathway - cell viability counter screen (AID 1159529). Also: series mostly up to about 77 µM; nearly all actives have a fitted effect of over 50% in size. In outline:
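RXR-alpha-UAS-bla HEK 293T cells in medium with 2% charcoal-stripped FBS were pre-incubated 5 hr, then compound-treated 16 hr at 37 C. Viability was read by CellTiter-Glo luminescence in the same wells as the beta-lactamase assay, with tetraoctyl ammonium bromide as positive control.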
(qHTS replaces the single test concentration by a dilution series.)

Test [2] is described as follows: qHTS assay to identify small molecule antagonists of the retinoid acid receptor (RAR) signaling pathway - cell viability counter screen (AID 1159551). Also: nearly all actives have a fitted effect of over 35% in size. In short, it runs like this: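 Luminescent ATP quantitation (CellTiter-Glo) gave cell viability in C3RL4 cells exposed to test chemicals for 6 h at 37 C alongside 1 uM final retinol.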
The nature of test [3]: qHTS assay to identify small molecule antagonists of the retinoic acid receptor (RAR) signaling pathway (AID 1159552; also: nearly all actives have a fitted effect of over 50% in size). In outline: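 Retinol signaling pathway inhibitors screened in C3RL4 RARE-luciferase reporter cells seeded overnight at 37 C, then compounds added with 1 uM (final) retinol as pathway substrate. After 6 hr at 37 C, luciferase luminescence read after 30 min at room temperature.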

Test [4] can be described thus: qHTS assay to identify small molecule antagonists of the estrogen related receptor (ERR) signaling pathway from Tox21 library - cell viability counter screen (AID 1224834). Also: nearly all actives have a fitted effect of over 30% in size. In short, it runs like this:
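Fluorescence from CellTiter-Fluor gives the viability read-out, taken 30 min after reagent addition. Before that, ERR cells seeded 6 h earlier were incubated with compounds for 17.5 h at 37 C.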

Test [5] concerns the target Luciferin 4-monooxygenase (Photinus pyralis) (UniProt P08659). The test is described as follows: qHTS assay to identify small molecule inhibitors of firefly luciferase (AID 1224835). Also: nearly all actives have a fitted effect of over 25% in size. Also: potency is read from the fitted curve at half-maximal effect. In outline: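 Biochemical qHTS: compounds run as interplate titrations against purified firefly enzyme, with D-luciferin and ATP each at its KM concentration. Light output recorded by CCD imaging.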

The nature of test [6]: qHTS assay to identify small molecule agonists of the constitutive androstane receptor (CAR) signaling pathway - cell viability counter screen (AID 1224836). Also: series mostly up to about 92 µM; nearly all actives have a fitted effect of over 45% in size. In outline:
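HepG2 cells stably carrying hCAR and a CYP2B6-2.2kb reporter; 15-concentration compounds plus PK11195 (final 0.75 uM), 23 hr at 37 C/5% CO2. Viability read by CellTiter-Fluor fluorescence.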

Test [7] is described as follows: qHTS assay to identify small molecule antagonists of the constitutive androstane receptor (CAR) signaling pathway - cell viability counter screen (AID 1224837). Also: series mostly up to about 92 µM; nearly all actives have a fitted effect of over 45% in size. In outline: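 HepG2-CYP2B6-hCAR cells, 2500/well, 4 hr pre-incubation; compound titration, 15 conc.; CITCO 50 nM final; 23 hr, 37 C/5% CO2; CellTiter-Fluor, fluorescence intensity.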
For test [8], the target named is Nuclear receptor subfamily 1 group I member 3 (Homo sapiens) (UniProt Q14994). The test is described as follows: qHTS assay to identify small molecule agonists of the constitutive androstane receptor (CAR) signaling pathway (AID 1224839). Also: nearly all actives have a fitted effect of over 15% in size. Also: potency is read from the fitted curve at half-maximal effect. In outline: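 HepG2 cells stably co-transfected with hCAR and a CYP2B6-2.2kb luciferase reporter; compounds at 15 concentrations with 0.75 uM PK11195 present. After 24 hr at 37 C, luciferase read by ONE-Glo luminescence.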
Nuclear receptor subfamily 1 group I member 3 (Homo sapiens), sequence (Q14994 whole entry, looked up): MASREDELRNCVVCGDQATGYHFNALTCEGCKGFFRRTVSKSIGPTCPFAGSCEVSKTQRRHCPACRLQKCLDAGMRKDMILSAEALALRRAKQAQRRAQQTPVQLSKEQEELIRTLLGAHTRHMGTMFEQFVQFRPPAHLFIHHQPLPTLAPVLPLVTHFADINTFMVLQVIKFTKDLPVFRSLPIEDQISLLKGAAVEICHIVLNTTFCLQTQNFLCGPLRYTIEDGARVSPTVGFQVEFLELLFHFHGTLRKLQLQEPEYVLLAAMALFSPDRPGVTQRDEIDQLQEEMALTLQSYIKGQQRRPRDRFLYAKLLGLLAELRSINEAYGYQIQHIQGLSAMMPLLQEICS

Test [9] can be described thus: qHTS assay to identify small molecule antagonists of the estrogen related receptor signaling pathway with the pleiotropic PPARgamma coactivator (PGC) from Tox21 10K library - cell viability counter screen (AID 1224840; active = well fitted cell-killing curve with a large enough effect in the repeat runs, not every such curve was filed as active; also: nearly all actives have a fitted effect of over 40% in size). In outline: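 PGC/ERR cells, 2,000/well; 6 h pre-incubation 37 C/5% CO2; cpd in DMSO via pin tool; 17.5 h 37 C; CellTiter-Fluor, 30 min; fluorescence.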

Test [10] in a line: qHTS assay to identify small molecule antagonists of the estrogen related receptor signaling pathway with the pleiotropic PPARgamma coactivator (PGC) from Tox21 10K library (AID 1224841; call rule not given here; also: series mostly up to about 92 µM; actives are mostly falling curves and most rising ones were filed inactive; nearly all actives have a fitted effect of over 50% in size). In short, it runs like this:
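PGC/ERR cell line, 2,000 cells/well; 6 h pre-incubation 37 C/5% CO2; compounds (DMSO) pinned in; 18 h, 37 C; One-Glo, 30 min RT; luminescence.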

Test [11] concerns the target Thyrotropin receptor (Homo sapiens) (UniProt P16473). Nature of the test: qHTS assay to identify small molecule agonists of the thyroid stimulating hormone receptor (TSHR) signaling pathway (AID 1224843; calls by dose curve; also: nearly all actives have a fitted effect of over 45% in size). In outline: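 TSHR-HEK293 cells in agonist mode, 30 min room-temperature step, then cAMP measured by competitive HTRF (cAMP-d2 with anti-cAMP cryptate) after 1 h at room temperature. Tested at 15 concentrations in triplicate.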

Test [12] can be described thus: qHTS assay to identify small molecule agonists of the hypoxia (HIF-1) signaling pathway - cell viability counter screen (AID 1224844; calls by dose curve; also: nearly all actives have a fitted effect of over 50% in size). In short, it runs like this: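 ME-180 HRE-bla cells, 2,000/well, 0.5% dialyzed FBS; 5 hr settle, 17 hr compound at 37C/5% CO2; CCF4-AM reporter read first, then CellTiter-Glo luminescence after 30 min RT.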
A short description of test [13]: qHTS assay to identify small molecule agonists of the retinoic acid receptor (RAR) signaling pathway (AID 1159553). Also: potency is read from the fitted curve at half-maximal effect. In outline: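 Luminescence from a RARE-driven luciferase reporter in C3RL4 cells served as the read-out, measured after 30 min with detection reagent at room temperature. Compounds in DMSO were applied for 6 hr at 37 C following overnight seeding.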

Test [14] addresses Nuclear receptor subfamily 1 group I member 3 (Homo sapiens) (UniProt Q14994). The test is described as follows: qHTS assay to identify small molecule antagonists of the constitutive androstane receptor (CAR) signaling pathway (AID 1224838).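 Also: HepG2 cells stably expressing hCAR with CYP2B6 luciferase reporter stimulated by CITCO; nearly all actives have a fitted effect of over 40% in size.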 In short, it runs like this: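 HepG2-CYP2B6-hCAR cells; 4 h pre-incubation; cpd (15 conc) + CITCO 50 nM final; 24 h, 37 C/5% CO2; ONE-Glo, luminescence.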

A short description of test [15]: qHTS assay to identify small molecule antagonists of the estrogen related receptor (ERR) signaling pathway - cell viability counter screen (AID 1224818).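 Also: series mostly up to about 46 µM; viability measured after 17.5 h of compound exposure.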 In outline: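 Multiplexed counter screen to separate cytotoxic compounds from true ERR modulators. ERR cells received DMSO-dissolved compounds after a 6 h pre-incubation, were exposed 17.5 h at 37 C, then assayed with CellTiter-Fluor fluorescence.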

A short description of test [16]: qHTS assay to identify small molecule antagonists of the estrogen related receptor signaling pathway with the pleiotropic PPARgamma coactivator (PGC) cell viability counter screen (AID 1224822; also: series mostly up to about 46 µM). In short, it runs like this:
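Cells: PGC/ERR, 2,000/well, 1536-well format. Pre-incubation 6 h, 37 C/5% CO2. Compound exposure 17.5 h, 37 C. Detection: CellTiter-Fluor, 30 min, fluorescence.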

Test [17] is described as follows: qHTS assay to identify small molecule agonists of the estrogen related receptor signaling pathway with the pleiotropic PPARgamma coactivator (PGC) from Tox21 10K library (AID 1224842). Also: nearly all actives have a fitted effect of over 15% in size. In short, it runs like this: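 PGC/ERR reporter cell line, 2,000 cells per well, incubated 6 h at 37 C before 23 nL compound in DMSO was added. After 18 h at 37 C, One-Glo luminescence read following 30 min at room temperature.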

Records with an inconclusive call do not appear. Activity calls are given as the source filed them. Unless noted, calls follow the shape of the dose curve; as a rule, active = well fitted curve in the direction sought with a large enough effect in the repeat runs; inconclusive = weak or mixed curves; inactive = no such curve, though single readings can be large; an effect the other way counts as inactive or inconclusive.

Luciferin 4-monooxygenase (Photinus pyralis), sequence (P08659 whole entry, looked up): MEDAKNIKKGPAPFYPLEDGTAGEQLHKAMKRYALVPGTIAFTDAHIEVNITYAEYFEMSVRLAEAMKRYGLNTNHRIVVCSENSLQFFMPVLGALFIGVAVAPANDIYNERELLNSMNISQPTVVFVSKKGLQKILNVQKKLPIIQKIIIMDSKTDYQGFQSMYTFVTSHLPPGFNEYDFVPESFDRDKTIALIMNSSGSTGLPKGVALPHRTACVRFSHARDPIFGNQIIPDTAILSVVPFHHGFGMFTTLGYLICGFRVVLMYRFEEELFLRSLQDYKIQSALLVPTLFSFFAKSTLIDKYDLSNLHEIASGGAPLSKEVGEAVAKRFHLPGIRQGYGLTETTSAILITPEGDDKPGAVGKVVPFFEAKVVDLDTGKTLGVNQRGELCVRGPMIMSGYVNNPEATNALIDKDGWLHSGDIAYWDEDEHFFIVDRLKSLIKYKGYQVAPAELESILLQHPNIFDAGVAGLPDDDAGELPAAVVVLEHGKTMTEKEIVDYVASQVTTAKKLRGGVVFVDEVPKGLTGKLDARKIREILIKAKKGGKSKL
Thyrotropin receptor (Homo sapiens), sequence (P16473 whole entry, looked up): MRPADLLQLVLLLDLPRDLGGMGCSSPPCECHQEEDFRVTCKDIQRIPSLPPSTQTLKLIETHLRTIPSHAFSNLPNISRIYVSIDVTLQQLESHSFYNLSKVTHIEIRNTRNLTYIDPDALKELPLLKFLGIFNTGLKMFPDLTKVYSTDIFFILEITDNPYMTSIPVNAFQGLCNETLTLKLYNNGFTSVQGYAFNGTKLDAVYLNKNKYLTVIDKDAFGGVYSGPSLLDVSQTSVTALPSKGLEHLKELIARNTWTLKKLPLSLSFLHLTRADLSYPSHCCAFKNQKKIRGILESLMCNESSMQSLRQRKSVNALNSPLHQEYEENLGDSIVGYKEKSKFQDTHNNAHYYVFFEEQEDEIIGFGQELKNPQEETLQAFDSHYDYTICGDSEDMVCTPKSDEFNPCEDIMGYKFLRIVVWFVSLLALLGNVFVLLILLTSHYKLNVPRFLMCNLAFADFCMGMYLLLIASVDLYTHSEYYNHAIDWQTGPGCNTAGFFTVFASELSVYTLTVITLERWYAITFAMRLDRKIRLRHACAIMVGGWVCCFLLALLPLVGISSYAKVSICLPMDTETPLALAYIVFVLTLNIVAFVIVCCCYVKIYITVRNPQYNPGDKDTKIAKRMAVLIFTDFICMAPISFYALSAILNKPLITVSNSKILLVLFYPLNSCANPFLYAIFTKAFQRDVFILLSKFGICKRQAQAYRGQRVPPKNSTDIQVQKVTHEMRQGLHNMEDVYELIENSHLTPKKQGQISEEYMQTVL

Regarding `CC1CCCCC1NC(=O)Nc1ccccc1` (stereo not drawn), the Potency result in [1], in [2], in test [3], in test [4], in test [6] and in test [7] was “inactive” throughout. Further, the Potency result in test [9], in test [10], in test [11] and in test [12] was “inactive” in each case. Further, the Potency in test [5] was 35.6 µM (active); in [8], 30.6 µM (active).

As to `C#C[C@]1(O)C=C[C@H]2[C@@H]3CCC4=CC(=O)CC[C@@H]4[C@H]3CC[C@@]21CC`, the Potency result in test [1], in test [2], in test [13], in [4], in test [5] and in test [6] was “inactive” in each case. The Potency result in test [7], in test [9] and in test [12] was “inactive” each time.

Turning to `CNC(=O)Oc1ccc(N(C)C)c(C)c1`, the Potency result in test [1], in test [2], in test [13], in test [4], in test [5] and in test [6] was “inactive” each time. The Potency entry in test [7], in [9], in [10], in test [11] and in test [12] was “inactive” throughout.

`CC1(C)CON(Cc2ccccc2Cl)C1=O`: the Potency result in test [1], in [2], in test [4], in test [5], in test [6] and in test [7] was “inactive” in each case. The Potency entry in test [14], in test [9] and in [12] was “inactive” in each case. For the same molecule, the values for the Potency in test [13] and in [8] were 68.6 µM (active) and 48.6 µM (active), respectively.

On to `CC(CCc1ccccc1)NC(C)C(O)c1ccc(O)cc1` (stereo not drawn), for which the Potency result in [1], in test [2], in test [4], in test [5], in [6] and in test [7] was “inactive” each time. For the same molecule, the Potency result in test [14], in test [8], in test [9], in [11] and in test [12] was “inactive” in each case. For the same molecule, the outcome in [15] and in test [16] was inactive.

For the molecule `O=C(N[C@H]1CN2CCC1CC2)c1cc2ccoc2cn1`, the Potency result in test [1], in [2], in [13], in test [4], in [5] and in [6] was “inactive” each time. The Potency entry in [7], in test [14], in test [9] and in test [11] was “inactive” each time.

Take `CC1(C)C(=O)NC(=O)NC1=O`: the Potency entry in test [1], in [2], in test [4], in test [5], in [6] and in test [7] was “inactive” each time. For the same molecule, the Potency result in test [14], in test [8], in [9], in test [10], in test [11] and in test [12] was “inactive” in each case. The outcome in [17] was inactive.

In the case of `Clc1cccc(N2CCNCC2)c1`, the Potency result in test [1], in test [2], in test [13], in [4], in test [5] and in test [6] was “inactive” in each case. The Potency entry in test [7], in [14], in [9], in [11] and in test [12] was “inactive” in each case.

As to `C=C(C)CN(CC)c1c([N+](=O)[O-])cc(C(F)(F)F)cc1[N+](=O)[O-]`, the Potency entry in test [1], in [2], in [13], in test [4], in test [5] and in [6] was “inactive” in each case. Further, the Potency result in test [7], in test [14], in test [8], in test [9] and in test [10] was “inactive” each time.

Take `Cc1ncsc1CCCl`: the Potency entry in [1], in test [2], in test [4], in test [5], in test [6] and in [7] was “inactive” each time. Moreover, the Potency result in test [9], in test [11] and in test [12] was “inactive” throughout. The molecule was classed as inactive in test [15] and in test [16].

Turning to `CN1CCN(C(=O)O[C@H]2c3nccnc3C(=O)N2c2ccc(Cl)cn2)CC1`, the Potency result in test [1], in test [2], in test [13], in test [4], in test [5] and in [6] was “inactive” each time. The Potency entry in test [7], in test [14], in [8], in test [9] and in [11] was “inactive” in each case.
